Reference: PubChem BioAssay AID1159580 (chemical genetic matrix, 2015)
“And” between values parts separate entries of the source, which are not always exact repeats. Equal values may be shown once. The campaign covered roughly 5,500 compounds. About 2,000 (36%) were called active. Roughly 18% stayed inconclusive and do not appear here. Cut-off read from the data, not from the text of the source: active = normalized growth mostly below about 0.91 (no sharp cut-off); inconclusive = no clear call, values can overlap the other calls; inactive = mostly above about 0.92. The list shows a part of the results.

Experiment: chemical genetic growth profiling, strain panel (AID 1159580);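 note: tested at 20 µM; growth read once vehicle control cultures reached saturation at 30 °C; 1 = growth at the plate median or of vehicle wells; lower values mean less growth of the strain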
Conditions: growth OD

Measured: normalized growth

O=[N+]([O-])c1cc(O)c(O)c([N+](=O)[O-])c1
inactive: S. cerevisiae deletion strains, locus YJL187C, strain SWE1 (second series), active compounds read low 1.02 | S. cerevisiae deletion strains, locus YJL187C, strain SWE1, active compounds read low 1.01 | S. cerevisiae deletion strains, locus YJR075W, strain HOC1, active compounds read low 1.05 | S. cerevisiae deletion strains, locus YKL009W, strain mrt4, active compounds read low 1.01 | S. cerevisiae deletion strains, locus YKL068W, active compounds read low 0.974 | S. cerevisiae deletion strains, locus YKL085W, strain MDH1 (second series), active compounds read low 0.97 | S. cerevisiae deletion strains, locus YKL085W, strain MDH1, active compounds read low 0.97 | S. cerevisiae deletion strains, locus YKL160W, strain elf1, active compounds read low 1 | S. cerevisiae deletion strains, locus YKR001C, strain vps1, active compounds read low 1 | S. cerevisiae deletion strains, locus YKR026C, strain gcn3, active compounds read low 1.01 | S. cerevisiae deletion strains, locus YKR091W, strain srl3, active compounds read low 1.01 | S. cerevisiae deletion strains, locus YLL001W, strain dnm1, active compounds read low 1.01 | S. cerevisiae deletion strains, locus YLL026W, active compounds read low 0.999 | S. cerevisiae deletion strains, locus YLL041C, strain sdh2, active compounds read low 1.01 | S. cerevisiae deletion strains, locus YLR027C, strain aat2, active compounds read low 1.02 | S. cerevisiae deletion strains, locus YLR039C, strain RIC1, active compounds read low 0.958 | S. cerevisiae deletion strains, locus YLR058C, strain SHM2, active compounds read low 1.01 | S. cerevisiae deletion strains, locus YLR102C, strain apc9, active compounds read low 0.98 | S. cerevisiae deletion strains, locus YLR221C, strain rsa3, active compounds read low 1.06 | S. cerevisiae deletion strains, locus YLR258W, strain gsy2, active compounds read low 1.06 | S. cerevisiae deletion strains, locus YLR262C, strain YPT6 (second series), active compounds read low 0.996 | S. cerevisiae deletion strains, locus YLR262C, strain YPT6, active compounds read low 0.959 | S. cerevisiae deletion strains, locus YLR268W, strain sec22, active compounds read low 0.972 | S. cerevisiae deletion strains, locus YLR320W, strain mms22, active compounds read low 1.06 | S. cerevisiae deletion strains, locus YLR330W, strain CHS5, active compounds read low 1.01 | S. cerevisiae deletion strains, locus YLR342W, strain FKS1 (second series), active compounds read low 0.951 | S. cerevisiae deletion strains, locus YLR342W, strain FKS1, active compounds read low 1.01 | S. cerevisiae deletion strains, locus YLR357W, strain rsc2, active compounds read low 1.03 | S. cerevisiae deletion strains, locus YLR370C, strain arc18, active compounds read low 1.01 | S. cerevisiae deletion strains, locus YLR371W, strain rom2, active compounds read low 0.979 | S. cerevisiae deletion strains, locus YLR384C, strain iki3, active compounds read low 1.01 | S. cerevisiae deletion strains, locus YLR418C, strain cdc73, active compounds read low 0.908 | S. cerevisiae deletion strains, locus YML016C, strain PPZ1, active compounds read low 1.01 | S. cerevisiae deletion strains, locus YML032C, strain rad52, active compounds read low 1.01 | S. cerevisiae deletion strains, locus YML120C, strain ndi1, active compounds read low 1.03 | S. cerevisiae deletion strains, locus YML124C, strain tub3, active compounds read low 0.973 | S. cerevisiae deletion strains, locus YMR058W, strain fet3, active compounds read low 1.04 | S. cerevisiae deletion strains, locus YMR078C, strain ctf18, active compounds read low 0.985 | S. cerevisiae deletion strains, locus YMR125W, strain sto1, active compounds read low 1.01 | S. cerevisiae deletion strains, locus YMR129W, active compounds read low 1.01 | S. cerevisiae deletion strains, locus YMR205C, strain PFK2, active compounds read low 1.01 | S. cerevisiae deletion strains, locus YMR223W, strain ubp8, active compounds read low 0.971 | S. cerevisiae deletion strains, locus YMR231W, strain pep5, active compounds read low 1.02 | S. cerevisiae deletion strains, locus YMR263W, strain SAP30, active compounds read low 1.02 | S. cerevisiae deletion strains, locus YMR307W, strain GAS1, active compounds read low 0.97 and 1.01 | S. cerevisiae deletion strains, locus YNL067W, strain RPL9B, active compounds read low 1.02 | S. cerevisiae deletion strains, locus YNL071W, strain lat1, active compounds read low 1.02 | S. cerevisiae deletion strains, locus YNL153C, strain GIM3, active compounds read low 1.04 and 0.971 | S. cerevisiae deletion strains, locus YNL175C, strain NOP13, active compounds read low 0.976 | S. cerevisiae deletion strains, locus YNL197C, strain WHI3, active compounds read low 0.95 | S. cerevisiae deletion strains, locus YNL209W, strain ssb2, active compounds read low 1.02 | S. cerevisiae deletion strains, locus YNL224C, strain SQS1, active compounds read low 0.977 | S. cerevisiae deletion strains, locus YNL233W, strain BNI4, active compounds read low 1 | S. cerevisiae deletion strains, locus YNL248C, strain rpa49, active compounds read low 0.983 | S. cerevisiae deletion strains, locus YNL250W, strain rad50, active compounds read low 0.955 | S. cerevisiae deletion strains, locus YNL271C, strain bni1, active compounds read low 0.978 | S. cerevisiae deletion strains, locus YNL298W, strain CLA4, active compounds read low 0.994 | S. cerevisiae deletion strains, locus YNL307C, strain MCK1, active compounds read low 0.989 | S. cerevisiae deletion strains, locus YNL322C, strain KRE1 (second series), active compounds read low 1.02 | S. cerevisiae deletion strains, locus YNL322C, strain KRE1, active compounds read low 1 and 1.01 | S. cerevisiae deletion strains, locus YNR049C, strain mso1, active compounds read low 1 | S. cerevisiae deletion strains, locus YNR052C, strain pop2, active compounds read low 0.996 | S. cerevisiae deletion strains, locus YOL012C, strain htz1 1.22 | S. cerevisiae deletion strains, locus YOL147C, strain pex11, active compounds read low 0.981 | S. cerevisiae deletion strains, locus YOR001W, strain rrp6, active compounds read low 1.01 | S. cerevisiae deletion strains, locus YOR061W, strain CKA2, active compounds read low 1.01 | S. cerevisiae deletion strains, locus YOR069W, strain VPS5, active compounds read low 1 | S. cerevisiae deletion strains, locus YOR070C, strain gyp1, active compounds read low 1.03 | S. cerevisiae deletion strains, locus YOR080W, strain dia2, active compounds read low 1.02 | S. cerevisiae deletion strains, locus YOR083W, strain WHI5 (second series), active compounds read low 0.992 | S. cerevisiae deletion strains, locus YOR083W, strain WHI5, active compounds read low 1.01 | S. cerevisiae deletion strains, locus YOR106W, strain vam3, active compounds read low 0.983 | S. cerevisiae deletion strains, locus YOR136W, strain idh2, active compounds read low 0.981 | S. cerevisiae deletion strains, locus YOR144C, strain elg1, active compounds read low 0.979 | S. cerevisiae deletion strains, locus YOR184W, strain ser1, active compounds read low 0.985 | S. cerevisiae deletion strains, locus YOR265W, strain rbl2, active compounds read low 1.02 | S. cerevisiae deletion strains, locus YOR270C, strain vph1, active compounds read low 0.989 | S. cerevisiae deletion strains, locus YOR290C, strain snf2, active compounds read low 1.02 | S. cerevisiae deletion strains, locus YOR316C, strain cot1, active compounds read low 0.983 | S. cerevisiae deletion strains, locus YPL051W, strain arl3, active compounds read low 1.04 | S. cerevisiae deletion strains, locus YPL055C, strain LGE1, active compounds read low 1.01 and 1.06 | S. cerevisiae deletion strains, locus YPL078C, strain atp4, active compounds read low 0.992 | S. cerevisiae deletion strains, locus YPL106C, strain sse1, active compounds read low 1.07 | S. cerevisiae deletion strains, locus YPL240C, strain hsp82, active compounds read low 0.995 | S. cerevisiae deletion strains, locus YPR119W, strain clb2, active compounds read low 0.972 | S. cerevisiae deletion strains, locus YPR141C, strain kar3, active compounds read low 0.954 | S. cerevisiae deletion strains, locus YPR163C, strain tif3, active compounds read low 0.985 | S. cerevisiae deletion strains, locus YPR167C, strain met16, active compounds read low 0.971 | S. cerevisiae deletion strains, strain wtn01, active compounds read low 0.984 | S. cerevisiae strains, strain wild type, active compounds read low 1.01
